Laboratory results taken from PubChem BioAssay AID485284 (NMMLSC, 2010).
Potency and affinity values are given separately.

Experiment: inhibitors of CD8+ T cell–vesicle binding, dose response, mouse 2C CD8+ T cells, flow cytometry (AID 485284);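 note: drosophila derived vesicles carrying Ld MHC with QL9 peptide plus B7-1 and ICAM-1; vesicle binding seen as anti-B7-1 PE fluorescence on CD8 gated cells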
Conditions: 2C mouse CD8+ T cell-exosome binding; at 45 µM (top of the series)

First: Cc1nc2sc(C(c3ccccc3)N3CCN(c4ccccc4F)CC3)c(O)n2n1 (stereo not drawn)
Second: O=C(NCc1cccnc1)C(=O)NCC(c1ccco1)N1CCN(c2ccccc2)CC1 (stereo not drawn)
The binding remaining, % of control of the first is higher: 163% for the first, 110% for the second.

First: CC1=C/C(=C(\c2ccc(O)c(C)c2)c2ccccc2S(=O)(=O)O)C=CC1=O
Second: COc1ccccc1C(=O)COC(=O)C1CCN(S(=O)(=O)c2ccc(C)c(C)c2)CC1
The binding remaining, % of control of the first is higher: 138% for the first, 24.2% for the second.

Compared with `O=C(N/N=C/c1cccc(OC(=O)c2ccccc2Cl)c1)c1cccnc1`, `COC(=O)c1ccc(OC(=O)CS(=O)c2ccccc2[N+](=O)[O-])cc1` (stereo not drawn) is lower in binding remaining, % of control: 168% for the first, 97.9% for the second.

First: COc1cccc(NC(=O)Nc2ccc3nc(C)c(C)nc3c2)c1
Second: COc1ccc(C(=O)NNC(=O)CSc2nnnn2C)cc1
The binding remaining, % of control of the first is lower: 129% for the first, 181% for the second.

First: Cc1ccsc1C(=O)OCC(=O)N1CCN(c2ccccc2)CC1
Second: COc1ccc(CC(=O)OCC(=O)N2CCN(S(=O)(=O)c3ccc(C)cc3C)CC2)cc1
The binding remaining, % of control of the first is higher: 129% for the first, 102% for the second.

First: CCOc1ccc(S(=O)(=O)N2CCC(C(=O)Nc3cc(S(C)(=O)=O)ccc3Cl)CC2)cc1
Second: COc1ccccc1NS(=O)(=O)c1ccc(C)c(NC(=O)c2ccc(S(=O)(=O)N3CCCCCC3)cc2)c1
The binding remaining, % of control of the first is lower: 106% for the first, 134% for the second.

Going from `O=C(COC(=O)c1ccc(S(=O)(=O)N2CCOCC2)cc1)Nc1ccccc1OC(F)F` to `O=C(Cc1ccc2c(c1)OCCO2)Nc1cccc(S(=O)(=O)N2CCOCC2)c1`, the binding remaining, % of control rises from 20.5% to 135%.

Compared with `COc1ccc(/C=C2\SC(N3CCc4ccccc4C3)=NC2=O)cc1OC`, `COc1ccc([C@H]2CC(=O)C=C(/C=C/c3ccccc3)C2)cc1` is higher in binding remaining, % of control: 18.6% for the first, 52.1% for the second.

Going from `CCOC(=O)c1cnc(=O)[nH]c1C` to `CCOC(=O)c1cn(CC)c2cc(Cl)c([N+](=O)[O-])cc2c1=O`, the binding remaining, % of control falls from 189% to 128%.

Compared with `CNCc1cn2cc(Cl)ccc2n1`, `CCCNC(=O)c1nc2ncc(Br)cn2n1` is higher in binding remaining, % of control: 125% for the first, 153% for the second.

Going from `COc1ccccc1N1CCN(C(=O)C2CCCN(S(=O)(=O)c3ccc(C)cc3)C2)CC1` (stereo not drawn) to `COc1ccc(NC(=O)C2CCC(C(C)(C)C)CC2)cc1S(=O)(=O)N1CCCCC1` (stereo not drawn), the binding remaining, % of control falls from 132% to 97.1%.

Compared with `CN(C)S(=O)(=O)N1CCN(S(=O)(=O)N(C)C)CC1`, `Cc1cnc(C(=O)Nc2ccc(C)c(S(=O)(=O)N3CCCCC3)c2)cn1` is higher in binding remaining, % of control: 55.7% for the first, 114% for the second.

First: CSc1cccc(NC(=O)CCCn2c(=O)c3cccn3c3cccnc32)c1
Second: Cc1cc(=O)oc2c3c(cc(OCC(=O)NCc4ccncc4)c12)OC(C)(C)CC3
The binding remaining, % of control of the first is lower: 87.5% for the first, 119% for the second.

Going from `Cc1c(C)c2c(OCC(=O)NCC(O)c3ccccc3)cc3c(c2oc1=O)CCC(C)(C)O3` (stereo not drawn) to `CCc1noc(C)c1C(=O)OC(C)C(=O)Nc1ccc2c(c1)OCO2` (stereo not drawn), the binding remaining, % of control rises from 72.4% to 171%.

Going from `C[N+]1(C)CC2([N+](=O)[O-])CC=C(Oc3ccccc3)C([N+](=O)[O-])(C2)C1` (stereo not drawn) to `Cc1ncc([N+](=O)[O-])n1Cc1cccc(F)c1`, the binding remaining, % of control rises from 24.8% to 40.3%.

Compared with `CCOC(=O)Nc1sc(C)c(C)c1C(N)=O`, `CCOC(=O)c1cc2occc2n1CC(=O)NC1CCC(C)CC1` (stereo not drawn) is lower in binding remaining, % of control: 103% for the first, 77% for the second.

`CCOc1ccc(-c2csc(NNC3=NCCCCC3)n2)cc1` gave a binding remaining, % of control of 156%.
